# PubChem BioAssay AID504910 (Southern Research Specialized Biocontainment Screening …, 2011)
# Entries with a potency or affinity are not part of this list. Calls of active or inactive are those of the source. How the calls were made is not given here.
# Assay: HepG2 cell cytotoxicity, cytotoxicity control, set 4 (AID 504910)
# Conditions: series mostly up to 50 µM
row,SMILES,outcome
1,CN(C)C(=O)CSc1nc2ccccc2c(=O)[nH]1,inactive
2,O=C(CSc1nc2c(c(=O)[nH]1)CCCC2)NC1CCCCC1,inactive
3,CO[C@H]1/C=C/O[C@@]2(C)Oc3c(C)c(O)c4c(O)c(c(C=NN5CCN(C)CC5)c(O)c4c3C2=O)NC(=O)/C(C)=C\C=C\[C@H](C)[C@H](O)[C@@H](C)[C@@H](O)[C@@H](C)[C@H](OC(C)=O)[C@@H]1C,inactive
4,NC[C@H]1O[C@H](O[C@H]2[C@H](O)[C@@H](O[C@H]3O[C@H](CO)[C@@H](O)[C@H](N)[C@H]3O)[C@H](N)C[C@@H]2N)[C@H](O)[C@@H](O)[C@@H]1O,inactive
5,CC1CCN(C(=O)CSc2nc3ccccc3c(=O)[nH]2)CC1,inactive
6,CCC(Sc1nc2ccccc2c(=O)[nH]1)C(=O)NC1CCCCC1 (stereo unspecified),inactive
7,Cc1cc(=O)[nH]c(SCC(=O)NC2CCCCC2)n1,inactive
8,CCC(Sc1nc2c(c(=O)[nH]1)CCC2)C(=O)Nc1cccc(OC)c1 (stereo unspecified),inactive
9,O=C(CSc1nc2ccccc2c(=O)[nH]1)N1CCOCC1,inactive
10,Cc1ccc(NC(=O)COC(=O)CCc2c[nH]c3ccccc23)cc1[N+](=O)[O-],inactive
11,NC(=O)CSc1nc2ccccc2c(=O)[nH]1,inactive
12,CCOC(=O)CSc1nc(C)c(C)c(=O)[nH]1,inactive
13,Cc1cnc(SCC(=O)NC2CCCCC2)[nH]c1=O,inactive
14,Cc1nc(SCC(=O)NCCC(C)C)[nH]c(=O)c1C,inactive
15,CC(C)CCNC(=O)CSc1nc2ccccc2c(=O)[nH]1,inactive
16,CN(C(=O)CSc1nc2ccccc2c(=O)[nH]1)C1CCCCC1,inactive
